Experimental findings from ChEMBL document CHEMBL5308504, “Tm Shift (DSF) assay results for EUbOPEN Chemogenomics Library” (2023) are described below.

Several values for one entry are separate records, joined by “and”; a condition that tells them apart may be missing. Equal entries are not always repeated.

The target of the assay is Cyclin-dependent kinase 2 (Homo sapiens) (UniProt P24941). The conditions noted are these: Compound concentration 20.0 uM, Protein concentration 2.0 uM, Result type QC Liability.
Broadly, the ΔTm is the change in melting temperature against a reference sample. `O=C(O)CCCc1cc2cc(Cl)ccc2n1S(=O)(=O)c1ccc2ncsc2c1`: the ΔTm came to 0.24 °C.
Under `CCc1c(-c2ccc3[nH]ncc3c2)cnc(N)c1-c1ccc(O)cc1` stands 2.8 °C; under `Cc1sc(C(=O)c2cncnc2N[C@@H]2C[C@H](COS(N)(=O)=O)[C@@H](O)C2)cc1[C@@H]1NCCc2ccc(Cl)cc21`, 0.66 °C; under `Cc1cccc(-c2nn3c(c2-c2ccnc4ccc(C(N)=O)cc24)CCC3)n1`, 0.75 °C.
Then `Cc1nc(-c2ccc(C(F)(F)F)cc2)sc1C(=O)NCc1ccc(OC(C)(C)C(=O)O)cc1`, with 0.76 °C; and `Nc1nc(-c2nn(Cc3ccccc3F)c3ncccc23)ncc1C1CC1`, with 0.56 °C.
For `Cc1cc(CN(CC(=O)Nc2ccc(Cl)cc2Cl)C2CCCCC2)ccc1OCC(=O)O`, the ΔTm was -2.21 °C.
Then `NCC1CCC(CNc2nc(NCc3ccccc3OC(F)(F)F)ncc2[N+](=O)[O-])CC1` (stereo not given), with -0.56 °C; and `COc1ncc(-c2cc(-c3ncc(CN4C[C@@H](C)O[C@@H](C)C4)o3)c3cn[nH]c3c2)cc1NS(C)(=O)=O`, with 0.2 °C.
Take `CN(C)C(=O)c1sc2nc(N3CCC(S(C)(=O)=O)CC3)cc(C(F)(F)F)c2c1N`: the ΔTm was 0.58 °C and 0.19 °C.
